Screening results as filed in PubChem BioAssay.
In the library only some 11% were active in any assay of this set; here they are far more common.
Pf growth 96h: P. falciparum growth inhibition at 96 hours. Potency, µM (doses to about 28.7 µM), without a hit: at the highest dose activity change, negative = inhibition, hits mostly inhibitors. actives 6.9% (n = 320,000). P. falciparum luciferase reporter growth, 96 h
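Plates of compound plus infected erythrocytes (2% hematocrit, 0.05% parasitemia final) incubate 96 hours, 37 C, 5% CO2. Detection reagent added; reduced luminescence from the parasites' luciferase reporter flags inhibition.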
Pf growth 48h: inhibits P. falciparum growth in the first generation, 48 h; actives 5.9% (n = 310,000); P. falciparum luciferase growth in erythrocytes, 48 h; Potency, µM (titrated, usually from 28.7 µM), without a hit: at the top dose activity change, negative = inhibition, usual class: inhibitors
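First compound was added to culture medium, then infected red cells at 0.1% parasitemia and 2% hematocrit (final). After incubation at 37 C under 5% CO2, luciferase detection reagent was dispensed and light output recorded.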
AMA1-RON2 inh: inhibitors of Plasmodium falciparum AMA1-RON2 interaction. Potency, µM (top dose mostly 58.2 µM), for the others: at the highest dose activity change, negative = inhibition, most hits filed as inhibitors. AlphaScreen AMA1-biotinylated RON2 peptide binding. actives 0.2% (n = 360,000);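 also: 0% = vehicle wells and -100% = peptide control; nearly all actives have a fitted effect of over 45% in size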
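AMA1 (3D7) with his tag at 25 nM final met compounds first, then biotinylated RON2 peptide at 25 nM; detection used donor plus acceptor beads, 10 µg/mL apiece, read by AlphaScreen after 30 min at room temperature.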
HCV inh: HCV inhibition. Huh7.5.1 HCVcc-Cre infection, luciferase reporter, 44 h. Potency, µM (series often up to 41.8 µM), for the others: at the highest dose activity change, negative = inhibition, actives largely listed as inhibitors. actives 3.4% (n = 340,000). AID 651820
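Luciferase read-out (15 sec integration) after a 15 min room-temperature substrate step quantifies HCVcc-Cre infection. Cells, 1,000 per well, had compound added 4 h post-plating, then virus at ~0.5 moi, and were cultured 44 h.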
AmpC detergent: inhibitors of E. coli AmpC beta-lactamase with detergent | AmpC hydrolysis of nitrocefin, absorbance 480 nm, 0.01% Triton | Potency, µM (highest dose often 114 µM), without a hit: at the highest dose activity change, negative = inhibition, actives largely listed as inhibitors | actives 0.041% (n = 370,000) | AID 485294;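 also: 0% = no-compound wells and -100% = no-enzyme wells; nearly all actives have a fitted effect of over 25% in size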
Target sequence (P00811 whole entry, looked up): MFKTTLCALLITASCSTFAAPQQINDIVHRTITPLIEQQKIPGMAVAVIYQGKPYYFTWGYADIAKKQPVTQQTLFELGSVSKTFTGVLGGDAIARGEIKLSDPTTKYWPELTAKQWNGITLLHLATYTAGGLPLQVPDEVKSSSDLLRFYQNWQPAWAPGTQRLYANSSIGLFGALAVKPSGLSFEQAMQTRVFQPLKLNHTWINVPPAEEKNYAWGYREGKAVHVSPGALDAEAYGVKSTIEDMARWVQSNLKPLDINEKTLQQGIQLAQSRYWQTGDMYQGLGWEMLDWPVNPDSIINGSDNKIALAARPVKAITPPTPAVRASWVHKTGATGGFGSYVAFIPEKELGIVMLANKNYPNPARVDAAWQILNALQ
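20 mM phosphate pH 7.0 + 0.01% (detergent screen) or 0.0001% Triton X-100; 5.3 nM AmpC reagent; cpd preinc 15 min RT; nitrocefin (800 uM stock) to start; A480 q20 s × 4 min; Activity was normalised to no-enzyme and no-compound control wells.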
AmpC inh no detg: inhibitors of E. coli AmpC beta-lactamase without detergent. Potency, µM (highest dose often 57.1 µM), without a hit: top-dose activity change, negative = inhibition, most hits filed as inhibitors. actives 0.52% (n = 330,000). P00811. AmpC nitrocefin hydrolysis, absorbance 480 nm, 0.0001% Triton. AID 485341;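 also: plate controls were no compound for no effect and no enzyme for full effect; nearly all actives have a fitted effect of over 20% in size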
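AmpC (5.3 nM in the dispensed reagent) in 20 mM phosphate pH 7.0 with 0.01% (detergent screen) or 0.0001% Triton X-100 was preincubated with compounds for 15 min at room temperature. Nitrocefin was then added from an 800 uM solution, and hydrolysis was followed at 480 nm.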
The depositor's hits bear a star; i = inactive; ? = inconclusive; . = no result shown; [ ] = remark or other dose. Calls follow the shape of the dose curve; as a rule, active = well fitted curve in the direction sought with a large enough effect; inconclusive = small, poorly fitted or top-dose-only effect, or another doubt; inactive = no such curve, though single readings can be large; an effect the other way counts as inactive or inconclusive. Unless noted, % is scaled to controls: 0 for no effect and ±100 for the full control effect; potency is read from the fitted curve at half-maximal effect.

SMILES	Pf growth 96h	Pf growth 48h	AMA1-RON2 inh	HCV inh	AmpC detergent	AmpC inh no detg
Cc1cc(C)c2c(CC(=O)Nc3ccc(F)cc3)coc2c1	.	.	.	.	-10%	.
COc1ccc(N(CC(=O)N2CCCCCC2)S(=O)(=O)c2ccccc2[N+](=O)[O-])c(OC)c1	-28%	12µM*	20%	6%	?	19%
Cc1nc2c(-c3ccccc3)c(C)[nH]n2c(=O)c1Cc1ccc(Br)cc1	.	.	.	.	-2%	.
COc1cc(Cl)c(C)cc1NC(=O)Cn1ncc2c(=O)oc3ccccc3c21	.	.	.	.	-1%	.
Nc1nc(NCCc2ccccc2)nc(NCc2ccccc2)c1[N+](=O)[O-]	?	9.3µM*	-16%	?	3%	-38%
Cc1cccc(C)c1NC(=O)CN(C)C(=O)c1ccccc1Sc1ccccc1C#N	?	9.3µM*	44%	-6%	-12%	-3%
N=c1ccn(Cc2c(Cl)cccc2Cl)cc1	?	?	-4%	?	-1%	-10%
CC(C)Oc1ccc(C(=O)Nc2ccc(N3CCN(C(=O)c4ccco4)CC3)cc2)cc1	?	?	-17%	-11%	-7%	-5%
Nc1ncc(S(=O)(=O)NCc2ccccc2)cn1	.	.	.	.	4%	.
N=c1c2c(n(Cc3ccc(F)cc3)c3c1CCC3)CCC2	-8%	0.12µM*	2%	8%	9%	3%
O=C(O)c1ccc(-n2c(/C=C\c3ccc(O)cc3)nc3ccccc3c2=O)cc1	.	.	.	.	3%	.
COc1cccc(NC(=O)c2sc3nc(C)c(C(=O)Nc4ccc(C)cc4C)c(-c4cccs4)c3c2N)c1	.	.	.	.	10%	.
Cc1ccc(N2C(=O)N(CC(=O)NCc3ccccc3Cl)C(=O)C2C)cc1 (stereo unspecified)	-9%	10µM*	13%	?	?	-11%
Cc1ccc2c(c1)CCCN2CC(=O)Nc1cccc(S(=O)(=O)N2CCCC2)c1	?	?	-8%	-23%	?	0%
COc1ccc2c(c1)N(C(=O)CN1C(=O)C3CCCCC3C1=O)C(C)(C)C=C2C (stereo unspecified)	12%	12µM*	-5%	-12%	6%	82%
CCOCCCNC(=O)c1ccc(N2CCOCC2)c(NS(=O)(=O)c2ccc(OC)cc2)c1	7%	2%	-1%	-6%	5%	36%
Cn1c(-c2sccc2OCc2ccccc2)n[nH]c1=S	?	10µM*	11%	23%	2%	-34%
COCCOC(=O)c1c(NC(=O)CN2CCOCC2)sc(C(N)=O)c1C	.	-13%	69%	0%	10%	-21%
O=C(CCc1cn(Cc2ccccc2Cl)c2ccccc12)NC1CCCCC1	.	.	.	.	11%	.
CN1CCN(c2nc3c(c(=O)[nH]c(=O)n3C)n2CC(N)=O)CC1	13µM*	?	-5%	16%	?	-1%
C=CCC1(CC=C)CCCN1C(=O)c1cc(COc2cccc(OC)c2)on1	-25%	?	14%	14µM*	-1%	-13%
Cc1cc(C)c2nc(N(CCCN(C)C)C(=O)c3ccc(S(=O)(=O)N4CCCCCC4)cc3)sc2c1	12µM*	9.3µM*	?	11µM*	-5%	191%
Cc1ccc(N2CC(NC(=O)/C=C\c3ccc4c(c3)OCO4)CC2=O)cc1C (stereo unspecified)	.	.	.	.	1%	.
O=C1c2ccccc2NC(c2ccccc2)N1Cc1ccco1 (stereo unspecified)	-6%	-14%	0%	-4%	-13%	-23%
COCCNC(=O)c1ccc(N2CCCCC2)c(NS(=O)(=O)c2ccc(C)cc2)c1	400%	5.2µM*	-7%	22%	-5%	112%
SMILES	Pf growth 96h	Pf growth 48h	AMA1-RON2 inh	HCV inh	AmpC detergent	AmpC inh no detg
N#C/C(=C\c1ccc(O)cc1)C(=O)O	.	.	8%	1.1µM*	.	.
CCN(CC)CCNC(=O)Cn1nc(C)c2c(C)n(-c3ccccc3)nc2c1=O	.	.	.	.	-4%	.
CCCSc1sc(C(=O)OC)c(-c2cccs2)c1C#N	10µM*	10µM*	7%	?	?	-21%
Cc1cn2c(=O)cc(COc3cccc(NC(=O)c4ccc(C(C)(C)C)cc4)c3)nc2s1	.	.	.	.	14%	.
CCOC(=O)c1c(C)[nH]c(C)c1-c1ccccc1OC	6%	-7%	-4%	12%	1%	15%
Cc1c(OCC(=O)NCc2cccnc2)ccc2c3c(c(=O)oc12)CCC3	-7%	-6%	6%	-13%	-2%	11%
CCc1nc2ccc(C(=O)Nc3ccc(OC)c(OC)c3)cn2c1N(C)Cc1nccs1	.	.	-6%	.	.	.
CN(C1CCCCC1)S(=O)(=O)c1ccc2c(c1)c(=O)c(C(=O)NCCc1ccc(Cl)cc1)cn2C	.	.	.	.	-1%	.
CCc1cc(C(=O)Nc2cnn(Cc3ccc(F)cc3)c2)no1	.	.	.	.	3%	.
CCn1c(=O)c2c3c(sc2n(C)c1=O)CCC3	28%	14%	-9%	-11%	-10%	114%
Cc1ccc(-c2nc(CS(=O)CC(=O)N3CCN(c4cccc(Cl)c4)CC3)c(C)o2)cc1 (stereo unspecified)	.	.	.	.	-6%	.
CCSc1cnn(-c2ccccc2)c(=O)c1SCC	27%	.	-2%	-24%	-4%	-39%
COC(=O)C1=C(c2cccc(OCc3ccccc3)c2)C[C@@H]2CC[C@H]1N2C(=O)NCCCc1ccccc1	?	9.3µM*	-7%	?	-2%	-8%
COc1ccccc1C(=O)Nc1ccc(C(=O)OCc2cc(=O)n3ccsc3n2)cc1	.	.	.	.	9%	.
CSc1cccc(NS(=O)(=O)c2ccc3c(c2)CCN3C(C)=O)c1	?	.	0%	5.6µM*	-14%	-2%
CN(C)c1ccc(C=C2C=CC=C2)cc1	.	.	22µM*	-14%	.	.
COc1ccc(C(CNC(=O)c2ccc(NS(=O)(=O)c3ccc(F)c(C)c3)cc2)N2CCCC2)cc1 (stereo unspecified)	.	.	5%[11.6 µM]	?	.	.
Cc1ccc2[nH]c3c(Cl)ncnc3c2c1	-5%	-24%	2%	-6%	-4%	-20%
CCCCCCCCCC[N+](C)(C)CCCCCCCCCC	1.7µM*	1.7µM*	.	.	.	.
COc1ccc(Cl)cc1C(=O)Nc1cccc2ncccc12	0.23µM*	?	0%	?	?	21%
